# Bioassay records: PubChem, National Center for Advancing Translational Sciences (NCATS)
# L3MBTL1 inh – blocks human L3MBTL1. AlphaScreen L3MBTL1–H3K9me1 peptide binding. Potency, µM (series often up to 57.1 µM), inactives show at the top dose activity, negative = inhibition, hits mostly inhibitors. hit rate 0.66% among 230,000; also: potency is read from the fitted curve at half-maximal effect; % is scaled to controls: 0 for no effect and ±100 for the full control effect; nearly all actives have a fitted effect of over 60% in size
#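 L3MBTL1 (50 nM) pre-complexed 30 min with biotinylated H3(1-15)K9me1 peptide (75 nM), then compounds added for 30 min at room temperature; AlphaScreen streptavidin donor/nickel chelate acceptor beads (10 ug/mL final) read after 30 min dark incubation.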
# HP1b binding inh – inhibitors of HP1-beta chromodomain binding to methylated histone tails; P83916; AlphaScreen HP1-beta / biotin-H3K9me3 peptide binding; Potency, µM (doses to about 114 µM), inactives show at the top dose activity change, negative = inhibition, most hits filed as inhibitors; hit rate 0.56% among 390,000; AID 540317; also: potency is read from the fitted curve at half-maximal effect; nearly all actives have a fitted effect of over 70% in size
#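 HP1-beta protein (50 nM final) preincubated 30 min at room temperature with biotinylated H3(1-18)K9me3 peptide (50 nM) in PBS pH 7.4, 0.01% Tween-20, then compound added for 30 min. AlphaScreen streptavidin donor/nickel chelate acceptor beads (10 ug/mL final), 30 min dark, luminescence read.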
# G9a block – blocks human histone lysine methyltransferase G9a | G9a H3K9 monomethylation, AlphaScreen, 2 h | hit rate 8.8% among 350,000 | Potency, µM (top dose mostly 102 µM), inactives show at the top dose activity, negative = inhibition, actives largely listed as inhibitors | AID 504332 | Q96KQ7; also: potency is read from the fitted curve at half-maximal effect; % is scaled to controls: 0 for no effect and ±100 for the full control effect; nearly all actives have a fitted effect of over 75% in size
#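 AlphaScreen read-out: biotin-H3K9 peptide (500 nM) methylation by 20 nM enzyme with 20 uM SAM, 2 h at room temperature after 15 min compound preincubation; anti-monomethyl H3K9 antibody plus donor/acceptor beads, 10 min dark.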
# JMJD2A Tudor – inhibitors of human JMJD2A Tudor domain. O75164. AlphaScreen JMJD2A-Tudor / H3K4me3 peptide binding. Potency, µM (titrated, usually from 114 µM), without a hit: at the top dose activity change, negative = inhibition, actives largely listed as inhibitors. hit rate 4.4% among 390,000. AID 504339; also: potency is read from the fitted curve at half-maximal effect; % is scaled to controls: 0 for no effect and ±100 for the full control effect; nearly all actives have a fitted effect of over 50% in size
# PI5P4K alpha inh – blocks human PI5P4K alpha kinase activity; AID 652105; PI5P4Kalpha enzyme, ADP-Glo luminescence, 60 min; hits give low values; hit rate 1.2% among 330,000; max response, %; active = max response of -50% or lower; inconclusive = between -30% and -50%; inactive = -30% or higher; also: value at the top dose of about 77 µM; % is scaled to controls: 0 for no effect and ±100 for the full control effect
#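 Reactions run in 0.038 M HEPES pH 7.4, 0.28 mM EGTA, 0.1% CHAPS and 5% DMSO, with PI5P4Kalpha, substrate, compound and 5 microM ATP final, one hour at room temperature. Readout is ADP-Glo luminescence.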
# BAZ2B inh – BAZ2B (human) inhibition. hit rate 4.4% among 360,000. Potency, µM (series often up to 114 µM), for the others: top-dose activity change, negative = inhibition, usual class: inhibitors. AID 504333. Q9UIF8. AlphaScreen BAZ2B-H3K14Ac peptide displacement; also: potency is read from the fitted curve at half-maximal effect; % is scaled to controls: 0 for no effect and ±100 for the full control effect; nearly all actives have a fitted effect of over 60% in size
#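 BAZ2B (50 nM) with biotin-H3(5-23)K14Ac peptide (50 nM) in PBS pH 7.4, 0.01% Tween-20, preformed 30 min, then compound 30 min at room temperature; top concentration 110uM. AlphaScreen streptavidin donor/nickel chelate acceptor beads (10 ug/mL final), 20 min dark, signal read.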
# * hit, by the source's call; ? = inconclusive; nt = no result shown; ! = not confirmed by another sample; [ ] = remark or other dose. This is a sample that favours compounds with a hit; in the whole collection about 11% have one here. Unless noted, calls follow the shape of the dose curve; as a rule, active = well fitted inhibition curve with a large enough effect; inconclusive = small, poorly fitted or top-dose-only effect; inactive = no such curve, though single readings can be large or run the other way.
SMILES,L3MBTL1 inh,HP1b binding inh,G9a block,JMJD2A Tudor,PI5P4K alpha inh,BAZ2B inh
COc1ccccc1N1CCN(C(=O)c2cc3c(C)nc4ccccc4c3o2)CC1,nt,24%,50µM*,-33%,0,?
COc1ccc2c(c1)c(C(C)=O)c(C)n2C,nt,23%,22%,-5%,5,-21%
Nc1c(Cl)ncnc1N/N=C/c1cccnc1,nt,10%,40µM*,?,2,-23%
Cn1c(SCC(=O)Nc2ccc3nc(SCC(=O)N4CCCC4)sc3c2)nnc1-c1ccc(N)cc1,nt,24%,10µM*,-23%,?,?
COc1ccc(CCN(C)C(=O)CSc2nnc(C3CC3)n2N)cc1OC,10%,28%,40µM*,-1%,-5,-5%
O=C(c1ccc(Cl)cc1)N1CCN(c2ccc(F)cc2)CC1,7%,28%,10%[59 µM],-11%,-1,6%
COC(=O)C1=C(C)N(Cc2ccccc2)C(=NCc2ccccc2)N[C@H]1c1cccc(C(F)(F)F)c1,5%,5%,nt,-22%,2,nt
Cc1ccc(CNc2ccc(-c3nc(-c4ccco4)no3)cc2[N+](=O)[O-])cc1,nt,53%,-9%[59 µM],0%,nt,5%
Oc1ccc(N2CCN(c3nnnn3-c3ccccc3)CC2)cc1,-18%,?,25µM*,-21%,-14,nt
COc1ccc(CNC(=O)CCNS(=O)(=O)c2ccc(Br)s2)cc1,nt,-2%,-13%,79µM*,-5,8%
O=[N+]([O-])c1ccc(C=NNc2ccc(S(=O)(=O)O)cc2)cc1,nt,2%[57 µM],nt,79µM*,-29,nt
O=c1[nH]c(CN2CCc3ccccc3C2)nc2ccccc12,nt,34%,?,-26%,nt,-5%
S=c1[nH]nc(-c2cc(-c3ccccc3)n[nH]2)n1/N=C/c1ccc(Br)s1,?,?,28µM*,?,-13,56µM*
COc1ccc(CCNC(=O)CSc2ccc3ccccc3c2)cc1OC,-7%,33%,25µM*,-19%,-21,3%
N#Cc1c2c(c(NCc3ccco3)n3c1nc1ccccc13)CCC2,-4%,-18%,20%,8%[11.4 µM],-14,0%
CN(c1ccccc1)c1ccc(/C=N/N2CCOCC2)cc1,-23%,50µM*,?,45µM*,1,50µM*
Cn1cc(-c2nc3cnc(Oc4cccc(Cl)c4)nc3n(C3CC3)c2=O)c2ccccc21,nt,nt,5%[0.501 µM],nt,nt,nt
CCN(CC)c1cc(C)nc2nc(-c3ccc(C)cc3)nn12,nt,16%,-10%[59 µM],-20%,nt,-10%
COc1ccc(C2(C(=O)c3ccccc3)C(=O)c3ccccc3C2=O)cc1,-17%,?,nt,35µM*,-1,22µM*
COc1ccc2c(c1)c(C(O)CN1CCN(Cc3ccc4c(c3)OCO4)CC1)c(C)n2C (stereo unspecified),-36%,?,50µM*,56µM*,9,?
Fc1ccccc1NC(=S)Nn1cnnc1,nt,-21%,4µM*,50µM*,-11,-24%
Cc1cc(C(=O)NCc2ccc(C(=O)O)o2)c(C)o1,nt,?,?,22µM*,nt,56µM*
CC(C)N(Cc1ccccc1)C(=O)c1nc(-c2ccc(Cl)cc2)n2c1CCCCC2,nt,-15%,?,45µM*,nt,35µM*
COC(=O)c1ccccc1NC(=O)CSc1nc2nc(C)cc(C)n2n1,nt,14%,10%[59 µM],-10%,nt,-2%
N#Cc1c(NCCO)nc(NCc2ccccc2)c2c1CCN(Cc1ccccc1)C2,-7%,-19%,?,?,2,45µM*
SMILES,L3MBTL1 inh,HP1b binding inh,G9a block,JMJD2A Tudor,PI5P4K alpha inh,BAZ2B inh
CCn1c(C)nc2cc(C(=O)NNS(=O)(=O)c3ccc(C)c(C)c3)ccc21,nt,13%,-28%[59 µM],-24%,5,-7%
O=C(O)CCc1ccc(-c2ccccc2)n1CC(=O)Nc1cccc(C(F)(F)F)c1,-6%,12%,45µM*,-30%,7,?
CCCCCCCCCCCCCCCCCC(=O)OC(CC(=O)O)C[N+](C)(C)C (stereo unspecified),nt,nt,17µM*!,nt,nt,nt
CC(NC(=O)CCCCCCN1C(=O)c2ccccc2C1=O)c1ccc2c(c1)CCCC2 (stereo unspecified),3%,48%,32%[59 µM],3%,2,-2%
N#CC1=C(SCc2ccccc2)NC(=O)CC1c1ccccc1 (stereo unspecified),-1%,28%,-1%[59 µM],-2%,-1,3%
O=C(c1ccco1)N1N=C(c2cccs2)CC1c1ccc(F)cc1 (stereo unspecified),nt,28%,-29%[59 µM],-14%,-2,-3%
O=C(c1ccc2c(c1)N(Cc1ccc(F)cc1)C(=O)c1ccccc1S2(=O)=O)N1CCCCCC1,nt,16%,-29%[59 µM],-20%,nt,-12%
CN(C(=O)Cn1c(=O)n(Cc2ccc(C(=O)NCc3ccc4c(c3)OCO4)cc2)c(=O)c2ccccc21)c1ccccc1,nt,59%,1%[59 µM],-20%,nt,-3%
COc1ccc(N(C)C(=O)c2nc(-c3cccc(F)c3)n3c2CCCCC3)c(OC)c1,nt,23%,-23%[59 µM],-27%,nt,-25%
O=S(=O)(Nc1ncnc2sc3c(c12)CCC3)c1ccc(Cl)s1,-20%[11.4 µM],20%,10µM*,-34%,-6,?
